This is part of a sample that, as a whole, favours compounds with a hit. Of some 79,000 tested, about 15% had one in any assay. A number with no mark means an inactive call. Active and inactive are the calls of the source. Rule as the data show it: active = growth inhibition above about 70%; inactive = the rest.
Key:
[1] = NCI Yeast Anticancer Drug Screen. Data for the rad50 strain (AID 155);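 also: 0% = growth of vehicle-only cultures of the same strain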; conditions: S. cerevisiae rad50 strain growth inhibition, hits give high values
Outline: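 DNA repair mutant yeast, compound exposure, growth read-out; inhibition is taken relative to vehicle.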

[2] = NCI Yeast Anticancer Drug Screen. Data for the mec2-1 strain (AID 157); conditions: S. cerevisiae mec2-1 strain, hits give high values
Outline: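 Compounds were applied to mec2-1 yeast cells. Their growth was then compared with that of vehicle-treated cultures to give growth inhibition.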

[3] = NCI Yeast Anticancer Drug Screen. Data for the sgs1 mgt1 strain (AID 161);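 also: 0% = growth of cultures given vehicle only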; conditions: S. cerevisiae sgs1 mgt1 strain, hits give high values
Outline: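 Compounds are added to genetically altered yeast, and growth is compared with cultures given vehicle alone to give percent inhibition.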

[4] = NCI Yeast Anticancer Drug Screen. Data for the cln2 rad14 strain (AID 165);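 also: 0% = growth equal to vehicle treated cultures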; conditions: S. cerevisiae cln2 rad14 strain, hits give high values
Outline: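 Strain: cln2 rad14 yeast, altered in cell cycle control and DNA damage repair. Read-out: growth inhibition vs vehicle.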

[5] = NCI Yeast Anticancer Drug Screen. Data for the bub3 strain (AID 167); conditions: S. cerevisiae bub3 mutant strain, hits give high values
Outline: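 In this screen, a yeast mutant lacking normal mitotic checkpoint function is challenged with compound. Relative growth versus vehicle gives the inhibition value.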

[6] = NCI Yeast Anticancer Drug Screen. Data for the mlh1 rad18 strain (AID 175); conditions: S. cerevisiae mlh1 rad18 strain growth inhibition, hits give high values
Outline: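 A repair-deficient yeast strain is exposed to test compound, and growth is scored relative to vehicle-treated controls.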

[7] = at 5.0 µM (retest, dose inferred, filed as 0.5)
[8] = at 50.0 µM (retest, dose inferred, filed as 5.0)

| Compound | growth inhibition [1, 7] | growth inhibition [1, 8] | growth inhibition ([1]; at 50.0 µM) | growth inhibition [2, 7] | growth inhibition [2, 8] | growth inhibition ([2]; at 50.0 µM) | growth inhibition [3, 7] | growth inhibition [3, 8] | growth inhibition ([3]; at 50.0 µM) | growth inhibition [4, 7] | growth inhibition [4, 8] | growth inhibition ([4]; at 50.0 µM) | growth inhibition [5, 7] | growth inhibition [5, 8] | growth inhibition ([5]; at 50.0 µM) | growth inhibition [6, 7] | growth inhibition [6, 8] | growth inhibition ([6]; at 50.0 µM) |
| --- | --- | --- | --- | --- | --- | --- | --- | --- | --- | --- | --- | --- | --- | --- | --- | --- | --- | --- |
| c1ccc2c(c1)cc(C1NCCc3[nH]cnc31)c1ccccc12 (configuration not stated) | 13% | 80% (active) | 47% | -4% | 83% (active) | 1.5% | 16% | 82% (active) | -15.3% | 26% | 71% (active) | 30.4% | 13% | 96% (active) | 11.1% | -21% | 97% (active) | 61.9% |
| O=C(CCl)OCC(=O)c1ccc(-c2ccccc2)cc1 | 9% | 97% (active) | 10.2% | 5% | 97% (active) | -1.9% | 10% | 99% (active) | 21.2% | 28% | 95% (active) | 10.2% | 11% | 98% (active) | 19.4% | 16% | 98% (active) | 32.4% |
| CCc1c(O)c(O)c(C(C)=O)c2c(O)c(-c3c(C)cc4c(CC)c(O)c(O)c(C(C)=O)c4c3O)c(C)cc12 | -13% | 96% (active) | 94.2% (active) | 9% | 96% (active) | 95.3% (active) | -10% | 96% (active) | 95.2% (active) | -20% | 94% (active) | 92.9% (active) | 11% | 97% (active) | 95.7% (active) | 7% | 96% (active) | 95.5% (active) |
| O=C(Sc1c(-c2ccccc2)c(=O)n(-c2ccccc2)c(=S)n1-c1ccccc1)c1cccs1 | 37% | 92% (active) | 72.2% (active) | 39% | 95% (active) | 73.1% (active) | 23% | 93% (active) | 77.9% (active) | 25% | 92% (active) | 56% | 47% | 95% (active) | 84% (active) | 66% | 95% (active) | 77.6% (active) |
| CC(Nc1ccc(Cl)c(Cl)c1)c1ccncc1 (configuration not stated) | 1% | 98% (active) | 85.8% (active) | -36% | 95% (active) | 85.8% (active) | -26% | 98% (active) | 79.8% (active) | 32% | 98% (active) | 83.9% (active) | -47% | 99% (active) | 86% (active) | -1% | 98% (active) | 82.6% (active) |
| CC1(C)S[C@@H]2[C@H](N3C(=O)c4ccccc4C3=O)CN2[C@H]1NC(=O)N[C@@H]1N2C[C@@H](N3C(=O)c4ccccc4C3=O)[C@H]2SC1(C)C | 0% | 18% | 39.6% | -4% | 43% | 63.8% | -2% | 20% | 43% | -6% | 44% | 23.2% | 4% | 93% (active) | 92.8% (active) | -2% | 36% | 70.8% (active) |
| Oc1ccc(N=Nc2cc(Cl)ccc2Cl)cc1 | 92% (active) | 95% (active) | 98.5% (active) | 94% (active) | 96% (active) | 98.2% (active) | 95% (active) | 95% (active) | 98.5% (active) | 94% (active) | 94% (active) | 82.5% (active) | 93% (active) | 95% (active) | 98% (active) | 94% (active) | 96% (active) | 97.7% (active) |
| CCNC(=O)NNc1ncnc2c1c(-c1ccc(Cl)cc1)cn2-c1ccc(C)cc1 | -10% | 98% (active) | 96.7% (active) | -11% | 98% (active) | 97.7% (active) | 5% | 99% (active) | 98.3% (active) | 7% | 97% (active) | 96.5% (active) | 0% | 97% (active) | 40% | -17% | 98% (active) | 97.2% (active) |
| COc1ccc2c(c1)CCC/C2=N\NS(=O)(=O)c1c(C)cc(C)cc1C | 15% | 59% | 26.2% | 16% | 60% | -43.2% | 16% | 38% | 37.1% | 8% | 68% | 73.5% (active) | 11% | 52% | 54.8% | 26% | 75% (active) | 5.7% |

Reference: PubChem BioAssay (NCI)
